Drawing on PubChem BioAssay (EPA / NIEHS), this text covers outcome and AC50 for 16 molecules.

Inconclusive results are not listed. Calls of active or inactive are those of the source. Rule for the calls, unless noted: active = hit-call score of the fitted dose curve at least 0.9, where 1 is the maximum; inactive = score below 0.9.

Read-out in assay [1]: Tumor necrosis factor (Homo sapiens) (UniProt P01375)
Description: BSK_BT_xTNFa: BioMAP Diversity Plus: BT Assay for Tumor necrosis factor alpha (TNF-alpha) Biomarker Activity (AID 2284230). As to conditions: primary human B cells with PBMC. The method in brief: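 B cells with PBMC in co-culture, dosed and sampled at 24 h; secreted TNF-alpha measured by Luminex xMAP bead assay. Activity fitted in the gain direction against DMSO as negative control and baseline.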

Read-out in assay [2]: Vascular cell adhesion molecule 1 (VCAM1), VCAM1 (gene 7412)
As to the kind of experiment: BSK_MyoF_VCAM1: BioMAP Diversity Plus: MyoF Assay for Vascular cell adhesion molecule 1 (VCAM1) Biomarker Activity (AID 2284231). Conditions: primary human lung fibroblasts. The method in brief: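 Primary human lung fibroblasts were dosed with test chemical for 24 h, then cell-surface VCAM-1 was measured by ELISA. Activity was fitted in the positive direction against DMSO as negative control and baseline.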

Read-out in assay [3]: Collagen I, COL1A1 (gene 1277)
As to the kind of experiment: BSK_MyoF_CollagenI: BioMAP Diversity Plus: MyoF Assay for Collagen I Biomarker Activity (AID 2284238). As to conditions: primary human lung fibroblasts. The method in brief: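 Human lung fibroblasts were exposed to test chemical for 24 h, then Collagen I was quantified by ELISA. Activity was fitted in the increasing direction against DMSO as the negative control and baseline.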

Read-out in assay [4]: Interleukin 17F (IL17F), IL17F (gene 112744)
Description: BSK_BT_xIL17F: BioMAP Diversity Plus: BT Assay for Interleukin 17F (IL17F) Biomarker Activity (AID 2284243). As to conditions: primary human B cells with PBMC. The procedure, abridged:
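B cell/PBMC co-culture (human primary), 24 h compound exposure; sIL-17F by Luminex xMAP; gain-of-signal fit vs DMSO baseline.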

Read-out in assay [5]: Actin alpha 1 (ACTA1), ACTA1 (gene 58)
Description: BSK_MyoF_ACTA1: BioMAP Diversity Plus: MyoF Assay for Actin alpha 1 (ACTA1) Biomarker Activity (AID 2284244). Conditions: primary human lung fibroblasts. The method in brief:
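ELISA read-out of a-SMA in primary human lung fibroblast cultures, 24 h post-dosing. Activity scored in the positive direction versus DMSO baseline.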

Read-out in assay [6]: Basic fibroblast growth factor (bFGF), FGF2 (gene 2247)
Description: BSK_MyoF_bFGF: BioMAP Diversity Plus: MyoF Assay for Basic fibroblast growth factor (bFGF) Biomarker Activity (AID 2284246). Conditions: primary human lung fibroblasts. The procedure, abridged:
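Primary human lung fibroblast culture, 24 h compound exposure; ELISA read-out of bFGF. Positive-direction fit vs DMSO baseline. Cytotoxicity: SRB stain (0.1% SRB, 10% TCA fixation, 560 nm) in parallel wells.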

Read-out in assay [7]: Interleukin-8 (IL8), CXCL8 (gene 3576)
Description: BSK_MyoF_IL8: BioMAP Diversity Plus: MyoF Assay for Interleukin-8 (IL8) Biomarker Activity (AID 2284261). Conditions: primary human lung fibroblasts. The procedure, abridged: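 ELISA read-out of IL-8 from primary human lung fibroblasts, 24 h post-dose; positive-direction curve fitting relative to DMSO vehicle baseline.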

Assay [8] is described as follows: BSK_MyoF_SRB: Viability Assessment in the BioMAP Diversity Plus: MyoF Assay (AID 2284267).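 Note: total protein by SRB absorbance in parallel cultures as cytotoxicity measure; cells assessed 24 h after compound addition.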 Conditions: primary human lung fibroblasts. The procedure, abridged:
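Lung fibroblast cultures, 24 h post-dose; fix 10% TCA, stain 0.1% SRB, read 560 nm. Signal = total protein as cytotoxicity measure; fitted relative to DMSO negative control.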

In assay [9] the test system is Thyroperoxidase (TPO), gene 54314. Description: CCTE_Simmons_AUR_rTPO: CCTE's Amplex UltraRed Assay for Thyroperoxidase (TPO) Inhibition, Simmons Lab (AID 2283662; active = hit-call score of the fitted dose curve at least 0.9, where 1 is the maximum;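 for AC50: potency for loss of signal meaning inhibition of peroxidase activity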). The method in brief: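 Rat thyroid microsomes (5 ug protein) with 25 uM Amplex UltraRed and 300 uM H2O2 in 200 mM phosphate buffer, 30 min at 37C in dark; fluorescence 544/590 nm. Eight concentrations, 5 nM–87.5 uM final, 0.5% DMSO, triplicate biological replicates.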

Assay [10] in a line: CCTE_Simmons_CellTiterGLO_HEK293T: Viability Assessment in CCTE's Assays for Thyroperoxidase (TPO) Inhibition, Simmons Lab (AID 2283665; active = hit-call score of the fitted dose curve at least 0.9, where 1 is the maximum;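 for AC50: cells exposed to compound for 24 h before readout; actives reduce ATP signal below DMSO vehicle meaning cytotoxicity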). The procedure, abridged:
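Luminescent ATP readout (CellTiter-Glo, 20 min at room temperature) after 24 hr exposure of HEK293T cells to 5 nM–87.5 uM final compound; signal loss relative to DMSO vehicle indicated cytotoxicity; dichlone titrated as positive control.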

Assay [11] has as its target Luciferin 4-monooxygenase (Photinus pyralis) (UniProt P08659). Description: CCTE_Simmons_QuantiLum_inhib_2: CCTE's Firefly Luciferase Inhibition Assay, Simmons Lab (AID 2283767; active = hit-call score of the fitted dose curve at least 0.9, where 1 is the maximum). The method in brief:
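Cell-free QuantiLum luciferase, 5 ng/well; compounds 5 nM–87.5 uM final, 8 conc, 0.5% DMSO; 30 min, 37C, dark. Detection reagent (150 uM D-luciferin, 147 uM dATP, CoA, DTT, pH 7.8 final) injected per well, kinetic luminescence. Triplicate biological replicates.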

The target of assay [12] is rat Thyrotropin Releasing Hormone Receptor (TRH), Trhr (gene 25570) (UniProt Q01717). Description: NVS_GPCR_rTRH: NovaScreen (NVS) G Protein-Coupled Receptor Assay for rat Thyrotropin Releasing Hormone Receptor (TRH) (AID 2283329; active = hit-call score of the fitted dose curve at least 0.9, where 1 is the maximum;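 note: hit means lower bound tracer signal versus DMSO baseline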). The method in brief: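 Rat forebrain membranes; radioligand displacement at TRH receptor by filter-based scintillation counting, read 4 h after dosing. Duplicate single-point screen at 25 uM, actives rerun in concentration series; loss of signal relative to DMSO.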
rat Thyrotropin Releasing Hormone Receptor (TRH), Trhr (gene 25570), sequence (Q01717 whole entry, looked up): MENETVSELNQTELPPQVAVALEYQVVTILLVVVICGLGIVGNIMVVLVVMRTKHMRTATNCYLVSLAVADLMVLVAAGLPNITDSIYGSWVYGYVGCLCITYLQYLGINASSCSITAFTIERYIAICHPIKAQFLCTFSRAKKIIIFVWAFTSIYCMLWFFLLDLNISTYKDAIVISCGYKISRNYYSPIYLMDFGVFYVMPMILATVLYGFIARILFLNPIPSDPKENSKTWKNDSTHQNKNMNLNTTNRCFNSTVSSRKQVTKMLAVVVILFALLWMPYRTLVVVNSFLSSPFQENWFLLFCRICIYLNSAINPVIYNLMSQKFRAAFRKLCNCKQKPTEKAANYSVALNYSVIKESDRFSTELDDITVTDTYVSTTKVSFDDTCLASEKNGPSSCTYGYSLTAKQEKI

Assay [13] in a line: CEETOX_H295R_MTT_cell_viability: Viability Assessment in the CeeTox HT-H295R MTT Assay (AID 2283718). The procedure, abridged:
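Human H295R adrenal cells, prestimulated 48 h with 10 uM forskolin, were exposed 48 h to chemicals in 0.1% DMSO. Viability was measured in the same wells by MTT (0.5 mg/ml, 4 h, 37 C), absorbance 570/650 nm, as percent of controls.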

The nature of assay [14]: CCTE_Deisenroth_AIME_384WELL_CTox_Inactive: Cytotoxicity Assessment (CTOX) in CCTE's 384-well Estrogen Receptor Transactivation Assay without AIME metabolic competence (metabolism negative), Deisenroth Lab (AID 2284039; active = hit-call score of the fitted dose curve at least 0.9, where 1 is the maximum;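 note: cell viability via live-cell protease substrate cleaved to fluorescent probe; cells exposed 24 h to medium preincubated 2 h with alginate-water beads without S9; loss of fluorescence signal means loss of viability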). The procedure, abridged:
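VM7Luc4E2 cells, metabolism-negative arm: test chemicals (0.002–200 uM, 10 points) pre-incubated 2 h with alginate-water microspheres, then medium transferred to cells for 24 h. Viability read as protease-substrate cleavage to fluorescent probe; loss-of-signal, bidirectional fitting.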

Assay [15] concerns the target human RAR-related Orphan Receptor gamma (RORg), RORC (gene 6097) (UniProt P51449). Description: ATG_RORg_TRANS: Attagene TRANS-FACTORIAL HepG2 Assay for human RAR-related Orphan Receptor gamma (RORg) (AID 2283011; active = hit-call score of the fitted dose curve at least 0.9, where 1 is the maximum). The method in brief: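 Readout: reporter transcript induction (RT-PCR, fluorescent primer extension, capillary electrophoresis) after 24 h compound exposure of transiently transfected HepG2 cells carrying a RORg-Gal4 chimera and GAL4-UAS reporters; DMSO served as baseline, with increasing signal fitted.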

Assay [16] addresses human Phosphodiesterase 10 (PDE10), PDE10A (gene 10846) (UniProt Q9Y233). As to the kind of experiment: NVS_ENZ_hPDE10: NovaScreen (NVS) Enzymatic Assay for human Phosphodiesterase 10 (PDE10) (AID 2283195; active = hit-call score of the fitted dose curve at least 0.9, where 1 is the maximum). The method in brief: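 Biochemical single-readout PDE10A assay, cell-free, extracted protein. Compounds first screened at 25 uM in duplicate, hits then titrated to 50 uM max. Activity measured after 1 h; loss-of-signal fitted against DMSO negative control.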

In assay [17] the target is Retinoic acid receptor alpha (Homo sapiens) (UniProt P10276). As to the kind of experiment: ATG_RARa_TRANS: Attagene TRANS-FACTORIAL HepG2 Assay for human Retinoic Acid Receptor alpha (RARa) (AID 2283005; active = hit-call score of the fitted dose curve at least 0.9, where 1 is the maximum). The procedure, abridged: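 HepG2 transiently transfected with multiplex GAL4-UAS reporter units including a human RARa–GAL4 chimera; 24 h compound exposure. Reporter mRNA quantified by RT-PCR, 6-FAM labeling and capillary electrophoresis; gain of signal versus DMSO.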
Retinoic acid receptor alpha (Homo sapiens), sequence (P10276 whole entry, looked up, the tested form may be a part): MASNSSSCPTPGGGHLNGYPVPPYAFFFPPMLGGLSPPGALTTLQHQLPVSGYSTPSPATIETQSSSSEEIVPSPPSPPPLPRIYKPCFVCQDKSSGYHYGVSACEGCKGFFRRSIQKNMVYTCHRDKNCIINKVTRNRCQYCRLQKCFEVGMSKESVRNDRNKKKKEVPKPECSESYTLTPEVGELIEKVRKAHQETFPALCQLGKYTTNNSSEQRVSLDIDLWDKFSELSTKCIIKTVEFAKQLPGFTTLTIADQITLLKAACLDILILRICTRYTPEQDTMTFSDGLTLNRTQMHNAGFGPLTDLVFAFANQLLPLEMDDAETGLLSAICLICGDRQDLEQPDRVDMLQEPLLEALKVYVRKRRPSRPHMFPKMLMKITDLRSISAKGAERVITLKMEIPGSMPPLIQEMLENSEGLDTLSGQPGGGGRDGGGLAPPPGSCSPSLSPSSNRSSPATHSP

Assay [18] in a line: CCTE_Harrill_HTTr_CellCount_MCF7: CCTE's Cell Proliferation Assessment for the High-Throughput Transcriptomics (HTTr) Platform, Harrill Lab (AID 2284012; active = hit-call score of the fitted dose curve at least 0.9, where 1 is the maximum;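 note: count of Hoechst-stained nuclei per well by high-content imaging in MCF-7 cells; cells exposed to compound for six hours; intended direction is loss of nuclei count meaning fewer cells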). The method in brief: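 Readout: Hoechst nuclear count by high-content imaging. MCF-7, 8-point dilution series, 6 h exposure. Bidirectional fit vs DMSO baseline.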
The target in assay [19] is human Retinoic Acid Receptor beta (RARb), RARB (gene 5915) (UniProt P10826). As to the kind of experiment: ATG_RARb_TRANS: Attagene TRANS-FACTORIAL HepG2 Assay for human Retinoic Acid Receptor beta (AID 2283004; active = hit-call score of the fitted dose curve at least 0.9, where 1 is the maximum). The method in brief:
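HepG2 cells transiently transfected with multiplexed GAL4-UAS reporter units expressing chimeric NR–Gal4 fusions; 24 h compound exposure. Reporter mRNA quantified by RT-PCR, 6-FAM labelling, HpaI digestion and capillary electrophoresis; gain-of-signal fitted against DMSO baseline.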

The target in assay [20] is human Retinoic Acid Receptor gamma (RARg), RARG (gene 5916) (UniProt P13631). Description: ATG_RARg_TRANS: Attagene TRANS-FACTORIAL HepG2 Assay for human Retinoic Acid Receptor gamma (RARg) (AID 2283009; active = hit-call score of the fitted dose curve at least 0.9, where 1 is the maximum). The procedure, abridged: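 Readout: reporter transcript levels via RT-PCR, 6-FAM primer-extension labelling, HpaI digestion and capillary electrophoresis. Cells: HepG2 carrying transfected RARg-GAL4 chimera plus UAS reporter set. Dosing 24 h; DMSO negative control.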
human Retinoic Acid Receptor gamma (RARg), RARG (gene 5916), sequence (P13631 whole entry, looked up, the tested form may be a part): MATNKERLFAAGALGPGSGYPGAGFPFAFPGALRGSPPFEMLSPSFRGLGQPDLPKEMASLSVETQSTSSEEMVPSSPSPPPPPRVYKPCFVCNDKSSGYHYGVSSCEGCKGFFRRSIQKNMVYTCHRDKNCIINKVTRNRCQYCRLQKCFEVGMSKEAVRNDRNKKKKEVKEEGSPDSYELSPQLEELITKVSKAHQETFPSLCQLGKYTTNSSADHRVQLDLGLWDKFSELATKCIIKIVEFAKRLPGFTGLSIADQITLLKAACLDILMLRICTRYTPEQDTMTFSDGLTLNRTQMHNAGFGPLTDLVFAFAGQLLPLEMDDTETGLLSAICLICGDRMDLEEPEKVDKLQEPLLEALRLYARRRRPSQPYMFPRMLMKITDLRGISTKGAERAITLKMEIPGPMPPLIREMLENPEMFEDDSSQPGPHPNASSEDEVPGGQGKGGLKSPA

human Retinoic Acid Receptor beta (RARb), RARB (gene 5915), sequence (P10826 whole entry, looked up, the tested form may be a part): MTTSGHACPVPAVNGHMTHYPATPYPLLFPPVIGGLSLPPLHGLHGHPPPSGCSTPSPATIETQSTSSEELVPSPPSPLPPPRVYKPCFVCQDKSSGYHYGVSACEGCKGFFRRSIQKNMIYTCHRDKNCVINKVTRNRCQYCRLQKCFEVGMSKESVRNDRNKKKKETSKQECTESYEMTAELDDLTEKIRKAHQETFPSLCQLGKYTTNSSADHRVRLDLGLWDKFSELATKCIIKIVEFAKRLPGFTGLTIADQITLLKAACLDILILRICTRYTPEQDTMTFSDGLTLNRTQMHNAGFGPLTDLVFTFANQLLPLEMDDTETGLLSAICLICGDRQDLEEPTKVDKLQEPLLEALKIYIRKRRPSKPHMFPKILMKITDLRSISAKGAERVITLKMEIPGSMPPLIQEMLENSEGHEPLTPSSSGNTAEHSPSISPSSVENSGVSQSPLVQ
Luciferin 4-monooxygenase (Photinus pyralis), sequence (P08659 whole entry, looked up): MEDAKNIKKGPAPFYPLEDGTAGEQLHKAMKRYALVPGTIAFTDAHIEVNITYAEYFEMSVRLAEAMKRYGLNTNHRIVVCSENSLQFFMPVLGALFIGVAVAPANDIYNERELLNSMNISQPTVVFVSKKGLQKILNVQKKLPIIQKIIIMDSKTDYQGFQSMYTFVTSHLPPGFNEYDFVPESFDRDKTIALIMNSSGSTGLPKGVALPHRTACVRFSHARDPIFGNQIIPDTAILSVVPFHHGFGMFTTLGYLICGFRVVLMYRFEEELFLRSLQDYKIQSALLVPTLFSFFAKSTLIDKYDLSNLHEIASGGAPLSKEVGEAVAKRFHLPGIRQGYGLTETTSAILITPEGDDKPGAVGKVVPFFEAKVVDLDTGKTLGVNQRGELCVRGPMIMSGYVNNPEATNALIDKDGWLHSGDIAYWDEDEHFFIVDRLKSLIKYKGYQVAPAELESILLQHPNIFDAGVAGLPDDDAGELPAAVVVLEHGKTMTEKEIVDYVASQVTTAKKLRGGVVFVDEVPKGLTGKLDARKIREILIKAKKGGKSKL
Tumor necrosis factor (Homo sapiens), sequence (P01375 whole entry, looked up): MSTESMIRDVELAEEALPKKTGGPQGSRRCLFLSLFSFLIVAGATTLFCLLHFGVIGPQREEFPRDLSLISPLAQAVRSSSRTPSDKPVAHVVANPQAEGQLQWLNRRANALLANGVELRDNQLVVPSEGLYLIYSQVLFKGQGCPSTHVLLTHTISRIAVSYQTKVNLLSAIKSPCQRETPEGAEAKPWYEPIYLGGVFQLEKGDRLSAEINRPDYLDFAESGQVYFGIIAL
human RAR-related Orphan Receptor gamma (RORg), RORC (gene 6097), sequence (P51449 whole entry, looked up, the tested form may be a part): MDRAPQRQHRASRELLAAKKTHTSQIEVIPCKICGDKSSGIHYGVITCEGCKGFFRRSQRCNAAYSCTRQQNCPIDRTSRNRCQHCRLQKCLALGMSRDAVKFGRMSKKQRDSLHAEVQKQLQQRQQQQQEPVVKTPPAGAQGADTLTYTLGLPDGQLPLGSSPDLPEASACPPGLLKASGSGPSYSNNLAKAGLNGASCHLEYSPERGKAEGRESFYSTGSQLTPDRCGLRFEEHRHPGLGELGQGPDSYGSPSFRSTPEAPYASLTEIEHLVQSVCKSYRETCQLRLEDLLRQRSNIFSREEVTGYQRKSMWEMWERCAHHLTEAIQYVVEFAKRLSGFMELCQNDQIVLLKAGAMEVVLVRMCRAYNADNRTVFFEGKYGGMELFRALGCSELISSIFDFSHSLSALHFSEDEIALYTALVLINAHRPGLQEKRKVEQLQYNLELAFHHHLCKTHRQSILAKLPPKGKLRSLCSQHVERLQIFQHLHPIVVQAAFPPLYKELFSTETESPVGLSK
human Phosphodiesterase 10 (PDE10), PDE10A (gene 10846), sequence (Q9Y233 whole entry, looked up): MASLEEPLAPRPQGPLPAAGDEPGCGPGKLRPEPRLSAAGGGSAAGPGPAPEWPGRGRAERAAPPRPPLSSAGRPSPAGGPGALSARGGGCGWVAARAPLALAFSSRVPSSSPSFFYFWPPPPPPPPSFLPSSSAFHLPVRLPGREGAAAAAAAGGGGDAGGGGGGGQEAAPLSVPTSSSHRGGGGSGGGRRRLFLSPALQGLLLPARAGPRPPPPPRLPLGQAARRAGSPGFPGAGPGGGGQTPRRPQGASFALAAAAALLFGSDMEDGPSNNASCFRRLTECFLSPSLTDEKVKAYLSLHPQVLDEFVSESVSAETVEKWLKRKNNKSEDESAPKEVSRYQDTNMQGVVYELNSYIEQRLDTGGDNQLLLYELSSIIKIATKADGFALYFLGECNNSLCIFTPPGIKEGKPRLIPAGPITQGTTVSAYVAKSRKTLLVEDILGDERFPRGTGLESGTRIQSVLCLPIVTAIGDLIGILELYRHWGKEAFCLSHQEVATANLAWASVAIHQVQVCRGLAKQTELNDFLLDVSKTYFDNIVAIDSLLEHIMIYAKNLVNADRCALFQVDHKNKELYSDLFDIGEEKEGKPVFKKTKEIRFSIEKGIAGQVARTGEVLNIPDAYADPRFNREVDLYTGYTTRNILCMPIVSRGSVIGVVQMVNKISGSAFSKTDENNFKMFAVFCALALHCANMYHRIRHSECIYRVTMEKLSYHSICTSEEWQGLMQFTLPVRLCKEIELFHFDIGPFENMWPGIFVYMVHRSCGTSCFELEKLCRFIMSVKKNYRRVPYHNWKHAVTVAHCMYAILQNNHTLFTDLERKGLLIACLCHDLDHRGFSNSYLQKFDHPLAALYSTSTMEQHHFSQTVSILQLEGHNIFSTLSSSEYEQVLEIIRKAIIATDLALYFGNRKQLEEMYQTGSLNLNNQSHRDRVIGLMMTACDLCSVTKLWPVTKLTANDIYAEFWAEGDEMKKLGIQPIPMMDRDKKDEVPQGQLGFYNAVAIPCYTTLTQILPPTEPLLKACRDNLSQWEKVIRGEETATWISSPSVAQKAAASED

For `CC(C)COP(=O)(OCC(C)C)OCC(C)C`, the result in assay [1], in [2], in assay [3], in [4], in assay [5] and in [6] was inactive. Moreover, the outcome in [7] and in [8] was inactive.

As for `C=CC(=O)OCC(CC)CCCC` (stereo not drawn), the outcome in assay [9], in [10], in assay [11], in assay [1], in assay [2] and in assay [3] was inactive. The result in assay [4], in assay [5], in assay [6], in assay [7] and in assay [8] was inactive.

With `CN(C)C(=O)C(c1ccccc1)c1ccccc1`, the molecule was classed as inactive in assay [12].

As a reminder, the AC50 is the midpoint of the concentration-response curve, whichever way the signal moves. Consider `Nc1ccc(Cl)c(Cl)c1`, for which the AC50 in assay [9] was 1.16 µM (active); in assay [10] it was 2.18 µM (active). Further, the call in [13], in [11] and in assay [14] was inactive.

In the case of `C=COCCCl`, the outcome in assay [15] was inactive.

For `O=CNC(N1CCN(C(NC=O)C(Cl)(Cl)Cl)CC1)C(Cl)(Cl)Cl` (stereo not drawn), in [13], the molecule was classed as inactive.

For the molecule `O=c1c2ccccc2c(=O)c2c1cc(Cl)c1[nH]c3c([nH]c12)c(Cl)cc1c(=O)c2ccccc2c(=O)c13`, the molecule was classed as inactive in assay [16], in [1], in assay [2], in assay [3], in [4] and in assay [5]. Besides, the outcome in assay [6], in assay [7] and in [8] was inactive.

For the molecule `Cc1ccc(OP(=O)(Oc2ccc(C)cc2)Oc2ccc(C)cc2)cc1` (tested in a mixture with another compound), the result in [12], in [13], in assay [1], in assay [2], in assay [6] and in [8] was inactive. Further, the half-maximal activity concentration (AC50) in [3] was 32.6 µM (active); in assay [4], 24.6 µM (active); in assay [5], 26.4 µM (active); in assay [7], 10.2 µM (active).

Turning to `O=C=Nc1ccccc1`, the molecule was classed as inactive in assay [17], in assay [9], in assay [10], in assay [13] and in assay [11].

In the case of `N#CCCCCC#N`, the molecule was classed as inactive in [15], in assay [16], in [18] and in assay [14].

On to `CC(=O)C=Cc1ccccc1`, for which the molecule was called inactive in assay [12].

With `Nc1c(Cl)c(Cl)c(Cl)c(Cl)c1Cl`, the molecule was called inactive in assay [19], in [17] and in assay [20].

As for `CC1CCCC1.[C-]#[O+].[C-]#[O+].[C-]#[O+].[Mn]`, the molecule was classed as inactive in [19], in assay [20], in assay [12], in assay [10] and in assay [11]. For the same molecule, in assay [9], the AC50 is 26.4 µM (active).

For the molecule `Oc1ccc(Cl)cc1`, the molecule was classed as inactive in assay [19], in assay [12] and in [18].

In the case of `C[N+](C)(C)CC(=O)O`, in assay [18], the molecule was classed as inactive.

Regarding `CNC(=O)Oc1cc(C)c(SC)c(C)c1`, the call in assay [13], in assay [2], in [3], in [5], in [6] and in assay [7] was inactive. Further, in assay [8], the result was inactive. Also, the AC50 in assay [1] was 29.7 µM (active); in assay [4], 20 µM (active).
